Assay outcomes (PubChem)
TcdB inh – TcdB glycohydrolase inhibitors, primary screen, biochemical, single point, plate reader; TcdB glycohydrolase enzymatic assay; Toxin B (Clostridioides difficile), P18177; AID 652162, 2013; inhibition, % at 9.99 µM; 350,000 tested, 0.24% active; in the data active = inhibition above about 10%
Mtb UGM inh – M. tuberculosis UGM enzyme inhibitors, primary screen, biochemical, fluorescence polarization, single point; UDP-galactopyranose mutase (Mycobacterium tuberculosis (strain ATCC 25618 / H37Rv)), …; purified UGM, fluorescence polarization probe displacement; inhibition, % at 10 µM; 320,000 tested, 0.06% active; AID 504406, 2011; in the data active = inhibition above about 10%, passing the limit was not always enough
Target sequence (P9WIQ1 whole entry, looked up): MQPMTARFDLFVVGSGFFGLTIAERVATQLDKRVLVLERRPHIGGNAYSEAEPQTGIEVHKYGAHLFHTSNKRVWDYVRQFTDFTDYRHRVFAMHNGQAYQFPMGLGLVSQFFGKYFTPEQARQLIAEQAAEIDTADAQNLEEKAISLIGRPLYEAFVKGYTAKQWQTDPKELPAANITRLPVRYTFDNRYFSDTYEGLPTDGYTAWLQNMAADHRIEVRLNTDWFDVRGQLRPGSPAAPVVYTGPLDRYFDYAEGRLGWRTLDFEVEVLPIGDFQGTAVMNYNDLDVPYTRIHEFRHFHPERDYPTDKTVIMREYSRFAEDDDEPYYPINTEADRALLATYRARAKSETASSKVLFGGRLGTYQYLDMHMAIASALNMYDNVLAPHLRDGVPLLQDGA
FadD28 binding – inhibitors of FadD28 bisubstrate probe binding, primary screen, biochemical, fluorescence polarization, single point; 360,000 tested, 0.22% active; inhibition, % at 12.5 µM; AID 588549, 2011; in the data active = inhibition above about 8.5%, passing the limit was not always enough
BioA inh – M. tuberculosis BioA enzyme inhibitors, primary screen, biochemical, plate reader, single point, HTS; inhibition, % at 9.99 µM; purified M. tuberculosis BioA enzyme; 7,8-diaminopelargonic acid synthase BioA (Mycobacterium tuberculosis); 360,000 tested, 0.096% active; AID 602481, 2012; in the data active = inhibition above about 40%
Rv3671c protease – Rv3671c serine protease inhibitors, primary screen, biochemical, fluorescence polarization, M. tuberculosis H37Rv; P9WHR9; inhibition, % at 5.96 µM; 320,000 tested, 0.048% active; AID 2606, 2010; in the data active = inhibition above about 38%;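 also: extracellular domain of Rv3671c used as enzyme; 0% = enzyme with DMSO and 100% = no enzyme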
RecA splice inh – Mtb RecA intein splicing inhibitors, primary screen, biochemical, fluorescence, HTS; Protein RecA (Mycobacterium tuberculosis (strain ATCC 25618 / H37Rv)), P9WHJ3; 290,000 tested, 0.75% active; inhibition, % (concentration not given with the values); cell-free RecA intein splicing; in the data active = inhibition above about 30%;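 also: 0% = vehicle wells and 100% = reference inhibitor control wells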
Active calls of the source: *. An excerpt weighted towards active compounds, which were near 0.9% of everything screened.

How did CC1=NN(c2ccccc2)C(=O)/C1=C\c1cn(C)c2ccccc12 do in these assays?
TcdB inh: 0; Mtb UGM inh: 1; FadD28 binding: 0; BioA inh: -1; Rv3671c protease: 11; RecA splice inh: 39*

What do the screens show for `CCCc1[nH]nc2c1C(/C(C)=C/c1ccccc1)C(C#N)=C(N)O2` (stereo not given)?
Mtb UGM inh: 2; FadD28 binding: -7; BioA inh: 3; Rv3671c protease: 0; RecA splice inh: 7

How did COCC(=O)N1CC[C@@H]2[C@H]1c1cc(-c3ccc(OC)cc3)ccc1N(C)[C@H]2CO do in these assays?
TcdB inh: 17*; BioA inh: 2

How did CCCNC(=O)C[C@@H]1CC[C@H]2[C@@H](COc3ccc(NC(=O)c4cccc(OC)c4)cc3C(=O)N2C)O1 do in these assays?
TcdB inh: 0; BioA inh: -1

How did Cn1nc([N+](=O)[O-])nc1Sc1cccc2cccnc12 do in these assays?
TcdB inh: 0; Mtb UGM inh: 0; FadD28 binding: -1; Rv3671c protease: 0; RecA splice inh: 0

Results for O=C(NCc1ccc(OC(F)(F)F)cc1)c1cccc2c1C(=O)c1ccc(N3CCCCC3)cc1S2(=O)=O ?
TcdB inh: 1; Mtb UGM inh: 20*; FadD28 binding: 5; BioA inh: -3; Rv3671c protease: -9

How did O=C(c1ccccc1F)N1CC2(C1)[C@H](c1ccccc1)[C@@H](CO)N2CC1CC1 do in these assays?
TcdB inh: 0

What do the screens show for `c1ccc(-c2nnnc3ccccc23)cc1`?
TcdB inh: 0; Mtb UGM inh: 1; FadD28 binding: -4; BioA inh: 1; Rv3671c protease: -2; RecA splice inh: 9

Results for O=C(O)c1cc(N2N=C(C(F)(F)F)/C(=C/C=C/c3ccco3)C2=O)ccc1Cl ?
TcdB inh: -2; FadD28 binding: 77*

How did COc1ccc(C2CC(c3cccs3)=NN2C(=O)CSC2=NCCS2)cc1 (stereo not given) do in these assays?
TcdB inh: -4; Mtb UGM inh: -1; FadD28 binding: -4; BioA inh: 1; Rv3671c protease: -5; RecA splice inh: 41*

What do the screens show for `CCNC(=O)[C@H]1[C@H](CO)[C@H]2Cn3c(ccc(C4=CCCCC4)c3=O)[C@@H]1N2CC`?
TcdB inh: 0

How did O=Cc1s/c(=N\S(=O)(=O)c2ccccc2)n(CCCCl)c1Cl do in these assays?
TcdB inh: 1; FadD28 binding: -6; RecA splice inh: 95*

How did CN=c1scc(-c2ccccc2F)n1/N=C/c1ccc(O)c(O)c1O do in these assays?
TcdB inh: -6; FadD28 binding: 9.1*; BioA inh: -2; RecA splice inh: 12

How did CCOc1cc(/C=N/NC(=O)c2cccnc2)ccc1O do in these assays?
TcdB inh: 3; Mtb UGM inh: 0; FadD28 binding: 0; BioA inh: 41*; Rv3671c protease: 9; RecA splice inh: -1

Results for CC1CC(C)CN(C(=O)c2ccc3c(c2)N(Cc2ccccc2)CCS3)C1 (stereo not given) ?
Mtb UGM inh: 3; FadD28 binding: 1; BioA inh: 0; Rv3671c protease: 9; RecA splice inh: 35*

What do the screens show for `CO[C@@H]1CC[C@H]2CCOc3ccc(C#N)cc3C(=O)N(C)C[C@H](C)C(=O)N(C)C[C@H]1O2`?
TcdB inh: 0; BioA inh: -2

Results for N#CC1=C(N)Oc2n[nH]c(-c3ccc(F)cc3)c2C1c1ccncc1 (stereo not given) ?
Mtb UGM inh: -1; FadD28 binding: -2; BioA inh: 4; Rv3671c protease: -3; RecA splice inh: 62*

Results for CC1(C)CC(C(CCN(Cc2ccccc2)C(=O)c2ccco2)c2ccc(F)cc2)CCO1 (stereo not given) ?
Mtb UGM inh: 0; FadD28 binding: -5; BioA inh: 0; Rv3671c protease: 1; RecA splice inh: 35*

Results for COc1cccc(NC(=O)Cn2nnc(-c3ccccc3N)n2)c1 ?
Mtb UGM inh: 4; FadD28 binding: 15*; BioA inh: 2; Rv3671c protease: -11; RecA splice inh: 2

Results for O=C(Oc1ccc(N(C(=O)c2ccncc2)S(=O)(=O)c2ccc(F)cc2)cc1)c1ccncc1 ?
TcdB inh: 2; Mtb UGM inh: 1; FadD28 binding: 0; BioA inh: 4; Rv3671c protease: 9; RecA splice inh: 13

How did Cc1ccc(CNC(=O)C(Cc2ccccc2)NS(=O)(=O)c2ccc(Br)s2)cc1 (stereo not given) do in these assays?
TcdB inh: 0; Mtb UGM inh: 0; FadD28 binding: 50*; Rv3671c protease: -6; RecA splice inh: 6

Results for CN(C)C(=O)C[C@@H]1CC[C@H]2[C@@H](COc3ccc(NC(=O)C4CCC4)cc3C(=O)N2C)O1 ?
TcdB inh: 0

Results for C[C@H](CO)N1C[C@H](C)[C@H](CN(C)S(=O)(=O)c2ccc(F)cc2)Oc2cc(C3=CCCCC3)ccc2S1(=O)=O ?
TcdB inh: 0; BioA inh: 1

What do the screens show for `COc1ccc(C2(C)NC(=O)N(CC(=O)Nc3ccc4[nH]c(=O)[nH]c4c3)C2=O)cc1` (stereo not given)?
TcdB inh: 0; Mtb UGM inh: -3; FadD28 binding: 1; BioA inh: 0; Rv3671c protease: 4; RecA splice inh: -1

What do the screens show for `CCC(=O)N(C)C[C@@H]1Oc2cc(C#CC3CCCC3)ccc2S(=O)(=O)N([C@H](C)CO)C[C@H]1C`?
TcdB inh: 0; BioA inh: -1

What do the screens show for `Cc1ccc(/C=C(\C#N)C(=O)Nc2ccccn2)o1`?
TcdB inh: 17*; Mtb UGM inh: -1; FadD28 binding: -2; BioA inh: 0; Rv3671c protease: -1; RecA splice inh: 0

How did CO[C@H]1CN(C)C(=O)c2cc(NC(C)=O)ccc2OC[C@@H](C)N(C(=O)CC2CC2)C[C@@H]1C do in these assays?
TcdB inh: 2; BioA inh: 1

How did COn1c(-c2ccc(Cl)cc2)nc2ccc(Cl)cc21 do in these assays?
Mtb UGM inh: -1; FadD28 binding: -6; BioA inh: -2; Rv3671c protease: -5; RecA splice inh: 3

Results for Cc1ccc2c(c1)-c1ccccc1S(=O)(=O)N2 ?
Mtb UGM inh: 1; FadD28 binding: -2; Rv3671c protease: 4
